Experimental data reported in PubChem BioAssay (NCI).
The panel holds about 79,000 compounds, 15% with a hit somewhere; the sample as a whole holds those more often. Unmarked numbers belong to inactive results. Calls of active or inactive are those of the source. Cut-off read from the data, not from the text of the source: active = growth inhibition above about 70%; inactive = the rest.

Columns and labels:
[1] = NCI Yeast Anticancer Drug Screen. Data for the rad50 strain (AID 155);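 note: 0% = growth of vehicle-only cultures of the same strain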; details: S. cerevisiae rad50 strain growth inhibition, stronger effect = higher value
Outline: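 Yeast carrying a defined DNA repair defect were exposed to test compounds, and growth was compared with vehicle-treated controls to give percent inhibition.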

[2] = NCI Yeast Anticancer Drug Screen. Data for the mec2-1 strain (AID 157); details: S. cerevisiae mec2-1 strain, stronger effect = higher value
Outline: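 Test agents were screened against the mec2-1 yeast strain, with defined DNA repair or cell cycle alteration. Growth was scored as inhibition against vehicle-only controls.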

[3] = NCI Yeast Anticancer Drug Screen. Data for the sgs1 mgt1 strain (AID 161);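 note: 0% = growth of cultures given vehicle only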; details: S. cerevisiae sgs1 mgt1 strain, stronger effect = higher value
Outline: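 Mutant yeast exposed to compound; growth scored against vehicle-only wells.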

[4] = NCI Yeast Anticancer Drug Screen. Data for the cln2 rad14 strain (AID 165);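 note: 0% = growth equal to vehicle treated cultures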; details: S. cerevisiae cln2 rad14 strain, stronger effect = higher value
Outline: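 Growth of compound-exposed yeast (cln2 rad14 genotype) measured and expressed as inhibition relative to vehicle.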

[5] = NCI Yeast Anticancer Drug Screen. Data for the bub3 strain (AID 167); details: S. cerevisiae bub3 mutant strain, stronger effect = higher value
Outline: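 Compounds were applied to a genetically altered yeast strain carrying a cell-cycle control defect. Growth inhibition was scored against vehicle-treated controls.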

[6] = NCI Yeast Anticancer Drug Screen. Data for the mlh1 rad18 strain (AID 175); details: S. cerevisiae mlh1 rad18 strain growth inhibition, stronger effect = higher value
Outline: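 In this whole-cell yeast screen, a strain with altered DNA damage repair is challenged with compound, and its growth is measured against matched vehicle-treated controls.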

[7] = at 5.0 µM (retest, dose inferred, filed as 0.5)
[8] = at 50.0 µM (retest, dose inferred, filed as 5.0)

Row | SMILES | growth inhibition [1, 7] | growth inhibition [1, 8] | growth inhibition ([1]; at 50.0 µM) | growth inhibition [2, 7] | growth inhibition [2, 8] | growth inhibition ([2]; at 50.0 µM) | growth inhibition [3, 7] | growth inhibition [3, 8] | growth inhibition ([3]; at 50.0 µM) | growth inhibition [4, 7] | growth inhibition [4, 8] | growth inhibition ([4]; at 50.0 µM) | growth inhibition [5, 7] | growth inhibition [5, 8] | growth inhibition ([5]; at 50.0 µM) | growth inhibition [6, 7] | growth inhibition [6, 8] | growth inhibition ([6]; at 50.0 µM)
1 | S=P(Nc1ccc(Cl)cc1)(Nc1ccc(Cl)cc1)c1ccccc1 | 45% | 90% (active) | 97.8% (active) | 20% | 33% | 99.2% (active) | 18% | 65% | 97.1% (active) | 37% | 89% (active) | 95.6% (active) | 38% | 86% (active) | 99.1% (active) | 53% | 95% (active) | 99% (active)
2 | O=[N+]([O-])c1cc[n+]([O-])c2ccccc12 | 99% (active) | 98% (active) | 99.2% (active) | 100% (active) | 99% (active) | 53.9% | 99% (active) | 99% (active) | 54.9% | 100% (active) | 100% (active) | 99.3% (active) | 98% (active) | 99% (active) | 49.5% | 99% (active) | 99% (active) | 98% (active)
3 | CN(C)C(=O)OC1C(=O)N(C)c2ccc(Cl)cc2C2(c3ccccc3)N1C2(Cl)Cl (configuration not stated) | -18% | 62% | -23.3% | 5% | 69% | -14.8% | -12% | 77% (active) | -22.2% | -11% | 64% | -2.85% | 3% | 74% (active) | -33.4% | -4% | 70% (active) | 13.8%
4 | CC(=O)c1cc2c(cc1O)C(C)(C)CCC2(C)C | 3% | 3% | 97.8% (active) | 1% | 0% | 98.7% (active) | 2% | 1% | 47.7% | 0% | 0% | 95.6% (active) | 3% | 7% | 95% (active) | -2% | -5% | 98.8% (active)
5 | NCCNCCNCCNCCN (tested in a mixture with another compound) | 0% | 1% | 90.3% (active) | -35% | 0% | 25.8% | 0% | 2% | 52.9% | 2% | 4% | 35.8% | -1% | -5% | 80% (active) | 0% | 2% | 62.5%
6 | [CH3][Sn]([CH3])([Br])[Br].c1ccc(-c2nnc(-c3ccccn3)nc2-c2ccccc2)cc1 | -3% | 80% (active) | 20.4% | -16% | 58% | 32.9% | -9% | 53% | 16.4% | -17% | 90% (active) | 11.8% | -4% | 87% (active) | -3.3% | -23% | 47% | 23.8%
7 | CCNC(=O)OOC(C)(C)C | 16% | 93% (active) | 74.7% (active) | 6% | 83% (active) | 19.7% | 4% | 94% (active) | -5.55% | -2% | 77% (active) | -17.8% | -2% | 72% (active) | 1.45% | 19% | 96% (active) | 21.7%
8 | CCC[CH2][Sn]1([CH2]CCC)[O]c2ccccc2[O]1 | 9% | 95% (active) | 89% (active) | 23% | 94% (active) | 90.8% (active) | 13% | 94% (active) | 90.5% (active) | 0% | 92% (active) | 83.8% (active) | 35% | 95% (active) | 89.4% (active) | 11% | 96% (active) | 89.1% (active)
9 | CC[C@@]1(O)C(=O)OCc2c1cc1n(c2=O)Cc2cc3c(OC)cccc3nc2-1 | 96% (active) | 92% (active) | 83.6% (active) | 96% (active) | 92% (active) | 89.4% (active) | 71% (active) | 88% (active) | 82.4% (active) | 55% | 74% (active) | 64% | 48% | 78% (active) | 70.8% (active) | 86% (active) | 83% (active) | 78.8% (active)
10 | Nc1nc2ncnc(N)c2nc1-c1ccc(N(CCCl)CCCl)cc1 | -2% | 46% | 55.7% | -3% | 38% | 46% | -3% | 54% | 85.4% (active) | 6% | 18% | 16.4% | -1% | 40% | 13.7% | -5% | 35% | 68.8%
11 | CCC[CH2][Sn]1([CH2]CCC)[O]CC(CN2CCCCC2)[O]1 (configuration not stated) | 25% | 94% (active) | 82.7% (active) | 20% | 95% (active) | 85.4% (active) | 32% | 95% (active) | 82.8% (active) | 22% | 91% (active) | 78.5% (active) | 34% | 96% (active) | 88% (active) | 30% | 96% (active) | 87% (active)
12 | COC(CNS(=O)(=O)c1ccccc1)[CH2][Hg][O]C(C)=O (configuration not stated) | 1% | -1% | 99.5% (active) | -3% | 13% | 98.8% (active) | -5% | 19% | 99.2% (active) | -4% | 6% | 99.1% (active) | 2% | 4% | 99.2% (active) | -2% | 11% | 99.2% (active)
13 | CC(=O)O.[RuH].c1ccc([PH+](c2ccccc2)c2ccccc2)cc1.c1ccc([PH+](c2ccccc2)c2ccccc2)cc1.c1ccc([PH+](c2ccccc2)c2ccccc2)cc1 | -10% | 75% (active) | 43.5% | -15% | 90% (active) | 70.9% (active) | -5% | 68% | 72.5% (active) | -9% | 91% (active) | 75% (active) | 35% | 89% (active) | 72.5% (active) | -20% | 89% (active) | 66.5%
14 | COC1CC(OC2C(C)OC(OC3C(C)OC(OC4CCC5(C)C(=CCC6(O)C5CC(OC(=O)c5ccc(O)cc5)C5(C)C(O)(C(C)=O)CCC65O)C4)CC3OC)CC2OC)OC(C)C1O (configuration not stated) (tested in a mixture with another compound) | 1% | 68% | 45.9% | 8% | 82% (active) | 39.1% | 1% | 89% (active) | 68.7% | -7% | 49% | 48.6% | 6% | 74% (active) | 60.5% | -3% | 83% (active) | 55.1%
15 | CC(=O)[O][Sn]([c]1ccccc1)([c]1ccccc1)[c]1ccccc1 | 97% (active) | 99% (active) | 91.1% (active) | 99% (active) | 99% (active) | 93.4% (active) | 98% (active) | 98% (active) | 93.6% (active) | 90% (active) | 98% (active) | 92.8% (active) | 98% (active) | 96% (active) | 92.1% (active) | 100% (active) | 99% (active) | 91.4% (active)
16 | N#Cc1cc([N+](=O)[O-])c(Cl)c([N+](=O)[O-])c1 | 52% | 99% (active) | 91.5% (active) | 46% | 99% (active) | 93% (active) | 100% (active) | 100% (active) | 93.8% (active) | 67% | 101% (active) | 93.3% (active) | 101% (active) | 100% (active) | 92.7% (active) | 37% | 100% (active) | 92.2% (active)
17 | CC(C)CC[CH2][Pb]([CH2]CCC(C)C)([CH2]CCC(C)C)[O]C(=O)C(Cl)(Cl)Cl | 14% | 98% (active) | 99.1% (active) | 8% | 99% (active) | 98.9% (active) | 17% | 94% (active) | 98.4% (active) | -1% | 95% (active) | 98.8% (active) | 2% | 98% (active) | 99% (active) | 6% | 94% (active) | 98.7% (active)
18 | CNP(=O)(Oc1cc(Cl)c(Cl)cc1Cl)N1CCN(c2ccccc2)CC1 (configuration not stated) | 12% | 81% (active) | 98.8% (active) | 36% | 48% | 98% (active) | 8% | 72% (active) | 98% (active) | 25% | 53% | 97.8% (active) | 11% | 86% (active) | 97.5% (active) | -5% | 91% (active) | 97.4% (active)
19 | Cl[C](Cl)(Cl)[Hg][C](Cl)(Cl)Cl | 80% (active) | 96% (active) | 89.8% (active) | 90% (active) | 94% (active) | 92.7% (active) | 100% (active) | 100% (active) | 92.8% (active) | 99% (active) | 99% (active) | 91.5% (active) | 100% (active) | 97% (active) | 91.3% (active) | 78% (active) | 95% (active) | 90.2% (active)
